PMC5913336, “True equilibrium measurement of transcription factor-DNA binding affinities using automated polarization microscopy”

Each sequence was assayed against T1, Kni (Drosophila melanogaster, UniProt P10734 2-102) (assay: FP; 33 mM phosphate pH 7.0, 90 mM NaCl, 0.01% Tween 20, 0.1 mM DTT, 0.5% agarose; room temperature). Settings: tags: N-GST (pGEX-6P-1, kept); dsDNA, one strand shown.
T1 sequence: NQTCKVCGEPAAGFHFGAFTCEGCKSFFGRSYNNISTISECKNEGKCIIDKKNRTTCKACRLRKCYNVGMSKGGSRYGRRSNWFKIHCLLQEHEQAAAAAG

Point of comparison: CGAAACTAGAGCACT, binding signal 1.31 Kd / Kd of best base at the position. Against it:
- CAATACTAGAGCACT — higher, 6.63 Kd / Kd of best base at the position
- CACAACTAGAGCACT — higher, 2.2 Kd / Kd of best base at the position
- CAAAACTTGAGCACT — higher, 25.5 Kd / Kd of best base at the position
- CAGAACTAGAGCACT — higher, 1.99 Kd / Kd of best base at the position
- CAAAACTAGAGGACT — higher, 36 Kd / Kd of best base at the position
- CAAAACAAGAGCACT — higher, 7.6 Kd / Kd of best base at the position
- CAAGACTAGAGCACT — higher, 9.44 Kd / Kd of best base at the position
- CAAAACTAGAGCACA — higher, 2.62 Kd / Kd of best base at the position
- CAACACTAGAGCACT — higher, 31.8 Kd / Kd of best base at the position
- CAAAACTAGAGCCCT — higher, 12.1 Kd / Kd of best base at the position
- CAAAATTAGAGCACT — lower, 1.05 Kd / Kd of best base at the position
- CAAAAATAGAGCACT — higher, 2.52 Kd / Kd of best base at the position
- CCAAACTAGAGCACT — higher, 1.71 Kd / Kd of best base at the position
- AAAAACTAGAGCACT — lower, 1.14 Kd / Kd of best base at the position
- CAAAGCTAGAGCACT — higher, 16.3 Kd / Kd of best base at the position
- CAAACCTAGAGCACT — higher, 16.3 Kd / Kd of best base at the position
- CAAAACTAGTGCACT — higher, 4.66 Kd / Kd of best base at the position
- CAAAACTAGAGAACT — higher, 69.3 Kd / Kd of best base at the position
- GAAAACTAGAGCACT — higher, 1.36 Kd / Kd of best base at the position
- CAAAACTAGAGTACT — higher, 5.23 Kd / Kd of best base at the position
- CAAAACTAGAGCAGT — higher, 2.97 Kd / Kd of best base at the position
- CAAAACTAAAGCACT — higher, 8.43 Kd / Kd of best base at the position
- CTAAACTAGAGCACT — higher, 1.45 Kd / Kd of best base at the position
- CAAAACTAGGGCACT — higher, 2.34 Kd / Kd of best base at the position
- CAAAACTCGAGCACT — higher, 9.21 Kd / Kd of best base at the position
- CAAAACTAGAGCAAT — higher, 2.66 Kd / Kd of best base at the position
- CAAAACTAGACCACT — higher, 3.9 Kd / Kd of best base at the position
- CAAAACTAGAGCTCT — higher, 7.77 Kd / Kd of best base at the position
- CAAAACTACAGCACT — higher, 52.4 Kd / Kd of best base at the position
- CAAAACGAGAGCACT — higher, 3.56 Kd / Kd of best base at the position
- CAAAACTAGAGCGCT — higher, 3.42 Kd / Kd of best base at the position
- CAAAACTAGAACACT — higher, 3.87 Kd / Kd of best base at the position
- CAAAACTATAGCACT — higher, 12.9 Kd / Kd of best base at the position
- CAAAACTAGAGCACG — higher, 2.74 Kd / Kd of best base at the position

For CAAAACTAGAGCACT, the Kd was roughly 1.8 nM.
